Source: PubChem BioAssay AID743100 (Vanderbilt Specialized Chemistry Center, 2013)
The source made the active and inactive calls.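 Rule for the calls: active = calcium response above 60% of the acetylcholine maximum at human M5, as a positive modulator; inactive = the rest.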

molecular target: Muscarinic acetylcholine receptor M5 (Homo sapiens) (UniProt P08912); assay: potentiators of ACh response at human M5 – cell-based, single concentration, CHO-K1 hM5, calcium flux (AID 743100); settings: CHO-K1 hM5, Fluo-4 calcium flux, ACh EC20, active compounds read high; at 10 µM unless noted
Sequence (P08912 whole entry, looked up): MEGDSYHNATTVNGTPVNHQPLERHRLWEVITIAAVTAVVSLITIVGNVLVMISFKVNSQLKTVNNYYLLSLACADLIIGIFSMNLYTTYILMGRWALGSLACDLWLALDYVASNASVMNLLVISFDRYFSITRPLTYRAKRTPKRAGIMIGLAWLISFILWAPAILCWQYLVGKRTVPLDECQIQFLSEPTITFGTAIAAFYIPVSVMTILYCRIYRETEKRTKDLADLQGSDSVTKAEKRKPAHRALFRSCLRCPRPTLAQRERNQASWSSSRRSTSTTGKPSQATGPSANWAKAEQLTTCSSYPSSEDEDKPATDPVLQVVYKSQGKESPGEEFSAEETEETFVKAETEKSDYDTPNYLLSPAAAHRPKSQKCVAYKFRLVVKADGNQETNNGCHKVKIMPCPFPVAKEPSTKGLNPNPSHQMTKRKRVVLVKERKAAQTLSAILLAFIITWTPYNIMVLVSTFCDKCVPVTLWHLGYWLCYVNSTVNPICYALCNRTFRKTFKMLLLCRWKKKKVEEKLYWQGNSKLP

Compound | % ACh max response
CCN(C(=O)C1CCN(S(=O)(=O)c2ccc(OC)cc2)CC1)[C@H](C)c1ccccc1 | 91.8% [at 30 µM] (active)
CCOC(=O)C1(Cc2ccccc2)CCN(S(=O)(=O)c2ccc3occc3c2)CC1 | 18.7% (inactive)
CCN(Cc1ccccc1)C(=O)C1CCN(S(=O)(=O)c2ccc(OC)c(OC)c2)CC1 | 56% [at 30 µM] (inactive)
CCN(Cc1ccccc1)C(=O)C1CCN(S(=O)(=O)c2cccc(Cl)c2)CC1 | 65.3% [at 30 µM] (active)
CCN(Cc1ccccc1)C(=O)C1CCN(S(=O)(=O)c2ccc(C(C)C)cc2)CC1 | 66.7% [at 30 µM] (active)
CCN(Cc1ccccc1)C(=O)C1CCN(S(=O)(=O)c2cc(C)ccc2C)CC1 | 24.5% [at 30 µM] (inactive)
COc1ccc(S(=O)(=O)N2CCC(C(=O)N3CCCC3c3ccccc3)CC2)cc1 (configuration not stated) | 25.6% [at 30 µM] (inactive)
CCN(Cc1ccccc1)C(=O)C1CCN(S(=O)(=O)c2ccccc2C#N)CC1 | 24% [at 30 µM] (inactive)
CCN(Cc1ccccc1)C(=O)C1CCN(S(=O)(=O)c2ccc(Br)cc2)CC1 | 62.1% [at 30 µM] (active)
CCN(Cc1ccccc1)C(=O)C1CCN(S(=O)(=O)c2ccc3cnn(C)c3c2)CC1 | 62.3% (active)
CCN([C@H](C)c1ccccc1)S(=O)(=O)C1CCN(S(=O)(=O)c2ccc3[nH]ncc3c2)CC1 | 18.7% (inactive)
CCN(Cc1ccccc1)C(=O)C1CCN(S(=O)(=O)c2cccnc2Cl)CC1 | 30% [at 30 µM] (inactive)
